Screening results from PubChem BioAssay.
LRH-1 inv ag – LRH-1 (NR5A2) inverse agonists, primary screen, cell-based, luminescence, HEK293T, StAR-luciferase reporter | inhibition, % at 3.6 µM | actives 0.13% (n = 360,000) | LRH-1 transfected, 24 h | Nuclear receptor subfamily 5 group A member 2 (Homo sapiens), O00482;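 active means inhibition above the mean inhibition of all tested compounds plus 3 SD, cut at about 73% in these data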
SRC1 inh – SRC1 coactivator transcriptional activity inhibitors, primary screen, cell-based, luminescence | Nuclear receptor coactivator 1 (Homo sapiens), Q15788 | HEK293 GAL4-SRC1 luciferase reporter | inhibition, % at 3.6 µM | actives 0.12% (n = 360,000);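 active means inhibition above the campaign mean plus 3 SD, with each screening campaign given its own cutoff, cut at about 60% in these data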
NR2F2 inh – NR2F2 transcriptional activity inhibitors, primary screen, cell-based, luciferase reporter, HEK293T, luminescence. COUP transcription factor 2 (Homo sapiens), P24468. HEK293T NGFI-A luciferase reporter. inhibition, % at 8.6 µM. actives 0.7% (n = 370,000). AID 686940, 2013;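 active means inhibition above a per-plate cutoff, mean inhibition of test wells between control levels plus 3 SD, cut at about 38% in these data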;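 further: cells cotransfected with COUP-TFII expression vector driving the NGFI-A reporter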
GalR3 antag – GalR3 antagonists in HEK293 cells, primary screen, cell-based, fluorescence readout. AID 651719, 2012. Galanin receptor type 3 (Homo sapiens), O60755. inhibition, % at 3 µM. actives 0.44% (n = 360,000). HEK293 GalR3-CNG cAMP membrane potential fluorescence; galR3 body fused to GalR1 C-terminus;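 active means inhibition above the screen-wide average plus 3 SD, cut at about 13% in these data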;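 further: forskolin and galanin both at EC90 stimulate the cells; cAMP rise reported by CNG channel membrane potential dye signal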
NCOA2 inhibitor – inhibition of GAL4-SRC2 driven luciferase reporter, primary screen, SRC2 inhibitor project, cell-based, luminescence; Nuclear receptor coactivator 2 (Homo sapiens), Q15596; actives 0.17% (n = 370,000); inhibition, % at 9 µM; HEK293 GAL4-SRC2 luciferase reporter;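 active means inhibition above the mean inhibition of all tested compounds plus 3 SD, set per campaign, cut at about 52% in these data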
NCOA3 inh – SRC3 coactivator transcriptional activity inhibitors, primary screen, cell-based, luminescence. actives 0.17% (n = 360,000). inhibition, % at 3.6 µM. Nuclear receptor coactivator 3 (Homo sapiens), Q9Y6Q9. HEK293 GAL4-SRC3 luciferase reporter. AID 588352, 2011;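 active means inhibition above a per-campaign cutoff, the mean of all compounds plus 3 SD, cut at about 60% in these data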;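 further: higher means less SRC3-driven luciferase light from the GAL4 reporter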
Target sequence (Q9Y6Q9 whole entry, looked up, the tested form may be a part): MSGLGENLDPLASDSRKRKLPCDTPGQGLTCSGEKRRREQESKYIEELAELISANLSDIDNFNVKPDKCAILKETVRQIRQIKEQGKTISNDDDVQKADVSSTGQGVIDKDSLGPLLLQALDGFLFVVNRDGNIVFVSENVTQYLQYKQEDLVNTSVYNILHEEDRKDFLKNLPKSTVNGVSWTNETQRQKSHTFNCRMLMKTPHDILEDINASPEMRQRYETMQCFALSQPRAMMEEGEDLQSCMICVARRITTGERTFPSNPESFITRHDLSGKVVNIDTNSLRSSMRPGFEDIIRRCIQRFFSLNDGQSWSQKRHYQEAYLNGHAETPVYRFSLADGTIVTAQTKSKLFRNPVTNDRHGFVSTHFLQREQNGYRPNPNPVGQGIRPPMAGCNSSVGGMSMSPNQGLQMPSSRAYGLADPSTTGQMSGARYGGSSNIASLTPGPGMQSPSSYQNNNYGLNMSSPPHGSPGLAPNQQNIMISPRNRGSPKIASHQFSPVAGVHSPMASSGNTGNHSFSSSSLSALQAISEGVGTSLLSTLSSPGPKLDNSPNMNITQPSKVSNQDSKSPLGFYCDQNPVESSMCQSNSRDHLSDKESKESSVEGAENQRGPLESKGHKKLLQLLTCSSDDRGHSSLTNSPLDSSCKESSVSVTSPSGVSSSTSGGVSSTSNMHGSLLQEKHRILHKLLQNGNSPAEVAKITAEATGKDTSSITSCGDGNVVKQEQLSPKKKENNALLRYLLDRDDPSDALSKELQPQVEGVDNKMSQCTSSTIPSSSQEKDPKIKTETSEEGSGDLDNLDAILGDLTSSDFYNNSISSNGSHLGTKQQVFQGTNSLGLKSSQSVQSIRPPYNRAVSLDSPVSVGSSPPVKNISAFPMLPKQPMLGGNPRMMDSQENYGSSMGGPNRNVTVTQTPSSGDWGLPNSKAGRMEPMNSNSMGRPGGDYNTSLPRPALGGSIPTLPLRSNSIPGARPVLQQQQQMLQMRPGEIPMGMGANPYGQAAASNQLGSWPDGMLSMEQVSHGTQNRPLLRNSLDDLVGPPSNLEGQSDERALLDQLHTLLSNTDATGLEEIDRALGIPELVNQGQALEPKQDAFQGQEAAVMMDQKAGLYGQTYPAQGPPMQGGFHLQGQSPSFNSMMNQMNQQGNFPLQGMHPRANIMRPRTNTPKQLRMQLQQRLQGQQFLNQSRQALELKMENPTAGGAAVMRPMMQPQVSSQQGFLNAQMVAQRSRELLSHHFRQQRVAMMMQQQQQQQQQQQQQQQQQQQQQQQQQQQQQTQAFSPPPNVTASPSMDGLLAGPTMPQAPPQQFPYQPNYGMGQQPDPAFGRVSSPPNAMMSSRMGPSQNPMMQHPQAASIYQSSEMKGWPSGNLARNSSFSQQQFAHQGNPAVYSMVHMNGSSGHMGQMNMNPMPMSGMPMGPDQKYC
Gal4-VP16 ctr – Gal4-VP16 luciferase reporter inhibitors, counter-screen for COUP-TFII antagonist project, cell-based, luminescence, HEK293 | shares compounds with NR2F2 inh | inhibition, % at 8.5 µM | AID 687007, 2013 | actives 25% (n = 2,500); in the data active means inhibition above about 13%
COUP-TFII conf – NR2F2 transcriptional activity inhibitors, confirmation, cell-based, luciferase reporter, HEK293, triplicate; AID 687008, 2013; actives 45% (n = 2,500); shares compounds with NR2F2 inh; inhibition, % at 8.5 µM; HEK293 NGFI-A luciferase reporter, luminescence;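 active means mean inhibition over three repeats above a set limit taken from the earlier primary screen, cut at about 38% in these data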
Large screens that a line does not name were inactive (follow-up assays come after a bar, where shown); ! = not active in a repeat. This is a sample that favours compounds with a hit; in the whole collection about 1.1% have one here.

CCN(CC)CC(C)(C)C(=O)/C=C/c1ccc(/C=C/C(=O)C(C)(C)CN(CC)CC)cc1	LRH-1 inv ag 91, NR2F2 inh 93, GalR3 antag 36, NCOA2 inhibitor 74 | Gal4-VP16 ctr 89 | COUP-TFII conf 101
c1ccc(C(Cc2nc(-c3ccncc3)no2)c2ccccc2)cc1	NR2F2 inh 56 | Gal4-VP16 ctr inactive | COUP-TFII conf 41
O=C(Nc1ncc([N+](=O)[O-])s1)c1ccc2c(c1)OCO2	none
O=C(Nc1nc(-c2ccc(S(=O)(=O)N3CCOCC3)cc2)cs1)c1ccccc1	NR2F2 inh 68 | Gal4-VP16 ctr 18! | COUP-TFII conf 38
O=S(=O)(C/C(=C/CO)S(=O)(=O)c1ccccc1)c1ccccc1	NR2F2 inh 76.1, NCOA2 inhibitor 72.1 | Gal4-VP16 ctr 37.5 | COUP-TFII conf 57.9
CN(c1cccc(Cl)c1)S(=O)(=O)c1cccc(C(=O)Nc2nc3ccccc3[nH]2)c1	NR2F2 inh 42 | Gal4-VP16 ctr inactive | COUP-TFII conf inactive
C=C1C(=O)OC2CC1C(OC(C)=O)CC(C)=CCCC(C)=CCCC2(C)O (stereo not drawn)	NR2F2 inh 39, NCOA3 inh 62 | Gal4-VP16 ctr 30 | COUP-TFII conf inactive
CC(C)c1ccc(/C=N/Nc2ccc(C(=O)O)cc2)cc1	NR2F2 inh 52 | Gal4-VP16 ctr inactive | COUP-TFII conf 37
COn1c(-c2ccc(Cl)cc2)nc2ccc(Cl)cc21	none
O=C(NCC1COc2ccccc2O1)c1ccc(NC(=O)c2cccc(F)c2F)cc1 (stereo not drawn)	none (no result: LRH-1 inv ag, SRC1 inh, GalR3 antag, NCOA3 inh)
O=C(Nc1ccc(S(=O)(=O)N2CCCC2)cc1)c1cccs1	none
Cc1ccc(NC2=C(N3CCCCC3)C(=O)c3ccccc3C2=O)cc1	none
CCc1c(-c2ccccc2F)ncn1Cc1cccc(-c2ccccc2)c1	NR2F2 inh 43.9 (no result: SRC1 inh, NCOA3 inh) | Gal4-VP16 ctr inactive | COUP-TFII conf inactive
Cc1ccccc1C(=O)N1CCC(Oc2cccnc2)CC1	none (no result: LRH-1 inv ag, SRC1 inh, GalR3 antag, NCOA3 inh)
COCC(=O)OC1CCn2c1nc1c2C(=O)C(C)=C(NC(C)=O)C1=O (stereo not drawn)	LRH-1 inv ag 96.1, SRC1 inh 89.9, NR2F2 inh 71.8, NCOA2 inhibitor 72.9, NCOA3 inh 87.6 | Gal4-VP16 ctr 49.7 | COUP-TFII conf 73.6
CC(C)CNc1ncnc2c1ncn2[C@H]1CN(Cc2ccc(-c3ccccc3)cc2)C[C@@H](CO)O1	NR2F2 inh 61 | Gal4-VP16 ctr inactive | COUP-TFII conf 43
CC[C@H](C)[C@@H]1NC(=O)[C@@H](CC(C)C)NC(=O)[C@H](C(C)C)NC(=O)[C@H]2CSSC[C@H](NC1=O)C(=O)N2	LRH-1 inv ag 103, SRC1 inh 96, NR2F2 inh 106, NCOA2 inhibitor 94, NCOA3 inh 95 | Gal4-VP16 ctr 96 | COUP-TFII conf 112
C=CCNC(=O)Nc1ccc2c(c1)[C@]1(CC(=O)N(CC(C)C)C1c1ccccc1)C(=O)N2C (stereo partly drawn)	none (no result: LRH-1 inv ag, SRC1 inh, GalR3 antag, NCOA3 inh)
O=C1COc2ccc(S(=O)(=O)CCC(=O)N3CCN(c4cccc(Cl)c4)CC3)cc2N1	none
CCc1nnc(N/N=C/c2c(C)[nH]c3ccccc23)n1N	NR2F2 inh 53 | Gal4-VP16 ctr inactive | COUP-TFII conf inactive
CCn1c(SCC(=O)Nc2cccc3ccccc23)nnc1-c1cccs1	none (no result: LRH-1 inv ag, SRC1 inh, GalR3 antag, NCOA3 inh)
Cc1cc(C(=O)COC(=O)c2n[nH]c3ccccc23)c(C)n1CC1CCCO1 (stereo not drawn)	none
CCC[C@H]1[C@@H](OC(=O)NCc2ccc(C)o2)CC[C@@]23CCCN2C(=O)CCC[C@@H]13	none (no result: LRH-1 inv ag, SRC1 inh, GalR3 antag, NCOA2 inhibitor, NCOA3 inh)
COC(=O)c1ccccc1NC(=O)CSc1nc(C)cc(C)n1	none
CCOc1cc(C(=S)N2CCOCC2)ccc1OS(=O)(=O)c1ccc(NC(C)=O)cc1	NR2F2 inh 48 | Gal4-VP16 ctr inactive | COUP-TFII conf inactive
O=C(Nc1ccc(NC(=O)c2ccccc2Cl)c(Cl)c1)c1ccccn1	none (no result: LRH-1 inv ag, SRC1 inh, GalR3 antag, NCOA2 inhibitor, NCOA3 inh)
O=C(Nc1nc(-c2ccccc2)cs1)c1ccc(S(=O)(=O)N2CCc3ccccc32)cc1	NR2F2 inh 51 | Gal4-VP16 ctr inactive | COUP-TFII conf inactive
N=c1c2c(n(Cc3ccc(Cl)c(Cl)c3)c3c1CCC3)CCCC2	LRH-1 inv ag 96, SRC1 inh 63, NR2F2 inh 64, NCOA3 inh 68 | Gal4-VP16 ctr 16 | COUP-TFII conf 47
COC(=O)C1CCN(C(=O)c2cc(-c3ccc(Cl)s3)nc3ccccc23)CC1	NR2F2 inh 38 | Gal4-VP16 ctr inactive | COUP-TFII conf inactive
Cc1nn(C)c(C)c1/C=C/C(=O)c1ccc(Cl)cc1Cl	NR2F2 inh 47.0 | Gal4-VP16 ctr inactive | COUP-TFII conf 38.2
Cc1nc(N2CCCCC2C)c2nnn(Cc3ccccc3)c2n1 (stereo not drawn)	none (no result: LRH-1 inv ag, SRC1 inh, GalR3 antag, NCOA3 inh)
O=C(Nc1cccc(S(=O)(=O)N2CCCCC2)c1)c1ccc2c(=O)n3c(nc2c1)CCCCC3	NR2F2 inh 45 | Gal4-VP16 ctr inactive | COUP-TFII conf 49
O=C(Nc1ccc(Cl)cc1Cl)OC1CCC12CCC(c1ccccc1)CC2 (stereo not drawn)	none (no result: LRH-1 inv ag, SRC1 inh, GalR3 antag, NCOA2 inhibitor, NCOA3 inh)
c1ccc(-c2csc3ncnc(NCC4COc5ccccc5O4)c23)cc1 (stereo not drawn)	NR2F2 inh 65.2, GalR3 antag 88.4 | Gal4-VP16 ctr 15.9 | COUP-TFII conf 82.5
CCOCCCNS(=O)(=O)c1ccccc1	none
Cc1nc(-c2ccc(NC(=O)c3ccco3)cc2)cs1	NR2F2 inh 41.0 | Gal4-VP16 ctr inactive | COUP-TFII conf inactive
CCOC(=O)CC[C@@H]1CC[C@]2(CCCN(Cc3ccc(Cl)cc3)C2)O1	none (no result: LRH-1 inv ag, SRC1 inh, GalR3 antag, NCOA3 inh)
CCOc1cccc(C2C(C(=O)c3ccc(C)o3)=C(O)C(=O)N2c2nnc(C)s2)c1 (stereo not drawn)	none
O=C(Nc1ccc2c(c1)OCCO2)C1CC1c1ccccc1 (stereo not drawn)	none
C[n+]1ccc(/C=C/c2ccc(Br)cc2)cc1	none
